Several values for one entry are separate records, joined by “and”; a condition that tells them apart may be missing. Identical values can stand only once. Hit rate of the full screen: of about 5,500 compounds, about 2,000 (36%) were called active. Not shown: some 18% with an inconclusive outcome. Rule as the data show it: active = normalized growth mostly below about 0.91 (no sharp cut-off); inconclusive = no clear call, values can overlap the other calls; inactive = mostly above about 0.92. This is one part of the list.
Experiment: chemical genetic growth profiling, strain panel (AID 1159580);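 also: tested at 20 µM; growth read once vehicle control cultures reached saturation at 30 °C; 1 = growth at the plate median or of vehicle wells; lower values mean less growth of the strain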
Settings: growth OD

Measured: normalized growth

O=C(O)c1cccnc1Nc1cccc(C(F)(F)F)c1
active: S. cerevisiae deletion strains, locus YDL185W, strain tfp1, active compounds read low 0.896 | S. cerevisiae deletion strains, locus YIL125W, strain kgd1, active compounds read low 0.919 | S. cerevisiae deletion strains, locus YKL068W, active compounds read low 0.912 | S. cerevisiae deletion strains, locus YKL085W, strain MDH1 (second series), active compounds read low 0.916 | S. cerevisiae deletion strains, locus YKL085W, strain MDH1, active compounds read low 0.916 | S. cerevisiae deletion strains, locus YML124C, strain tub3, active compounds read low 0.933 | S. cerevisiae deletion strains, locus YNL271C, strain bni1, active compounds read low 0.916 | S. cerevisiae deletion strains, locus YPR141C, strain kar3, active compounds read low 0.895
inactive: S. cerevisiae deletion strains, locus YAL013W, strain DEP1, active compounds read low 0.97 | S. cerevisiae deletion strains, locus YAL040C, strain CLN3, active compounds read low 1.02 | S. cerevisiae deletion strains, locus YBR021W, strain FUR4, active compounds read low 0.922 | S. cerevisiae deletion strains, locus YBR229C, strain ROT2, active compounds read low 0.964 | S. cerevisiae deletion strains, locus YCL029C, strain bik1, active compounds read low 0.944 | S. cerevisiae deletion strains, locus YCL061C, strain MRC1 (second series), active compounds read low 1 | S. cerevisiae deletion strains, locus YDL035C, strain GPR1, active compounds read low 0.984 | S. cerevisiae deletion strains, locus YDL074C, strain BRE1, active compounds read low 0.999 | S. cerevisiae deletion strains, locus YDL101C, strain DUN1, active compounds read low 0.981 | S. cerevisiae deletion strains, locus YDL134C, strain PPH21, active compounds read low 0.946 | S. cerevisiae deletion strains, locus YDL192W, strain arf1, active compounds read low 0.942 | S. cerevisiae deletion strains, locus YDR101C, strain arx1, active compounds read low 0.967 | S. cerevisiae deletion strains, locus YDR150W, strain NUM1, active compounds read low 0.975 | S. cerevisiae deletion strains, locus YDR162C, strain NBP2, active compounds read low 0.968 | S. cerevisiae deletion strains, locus YDR318W, strain mcm21, active compounds read low 0.953 | S. cerevisiae deletion strains, locus YDR363W, strain ESC2, active compounds read low 1 | S. cerevisiae deletion strains, locus YDR388W, active compounds read low 0.941 | S. cerevisiae deletion strains, locus YDR502C, strain sam2, active compounds read low 0.963 | S. cerevisiae deletion strains, locus YEL061C, strain CIN8, active compounds read low 0.972 | S. cerevisiae deletion strains, locus YER002W, strain NOP16, active compounds read low 0.973 | S. cerevisiae deletion strains, locus YER110C, active compounds read low 0.954 | S. cerevisiae deletion strains, locus YER155C, strain BEM2, active compounds read low 0.931 | S. cerevisiae deletion strains, locus YER167W, strain BCK2, active compounds read low 0.957 | S. cerevisiae deletion strains, locus YGL078C, strain dbp3, active compounds read low 0.943 | S. cerevisiae deletion strains, locus YGL086W, strain mad1, active compounds read low 0.963 | S. cerevisiae deletion strains, locus YGL248W, strain PDE1, active compounds read low 0.989 | S. cerevisiae deletion strains, locus YGR135W, strain pre9, active compounds read low 0.95 | S. cerevisiae deletion strains, locus YGR229C, strain SMI1, active compounds read low 0.978 | S. cerevisiae deletion strains, locus YGR252W, strain gcn5, active compounds read low 0.911 | S. cerevisiae deletion strains, locus YHR030C, strain SLT2, active compounds read low 0.949 | S. cerevisiae deletion strains, locus YHR079C, strain IRE1 (second series), active compounds read low 0.942 | S. cerevisiae deletion strains, locus YHR094C, strain hxt1, active compounds read low 0.941 | S. cerevisiae deletion strains, locus YHR129C, strain ARP1, active compounds read low 0.953 | S. cerevisiae deletion strains, locus YHR200W, strain rpn10, active compounds read low 0.945 | S. cerevisiae deletion strains, locus YIL066C, strain RNR3, active compounds read low 0.973 | S. cerevisiae deletion strains, locus YIL073C, strain SPO22, active compounds read low 0.954 | S. cerevisiae deletion strains, locus YIR030C, strain dcg1, active compounds read low 0.939 | S. cerevisiae deletion strains, locus YJL095W, strain BCK1, active compounds read low 0.996 | S. cerevisiae deletion strains, locus YJL134W, strain LCB3, active compounds read low 0.953 | S. cerevisiae deletion strains, locus YJL168C, strain set2, active compounds read low 0.941 | S. cerevisiae deletion strains, locus YJL187C, strain SWE1 (second series), active compounds read low 1 | S. cerevisiae deletion strains, locus YJR043C, strain POL32, active compounds read low 0.991 | S. cerevisiae deletion strains, locus YJR075W, strain HOC1, active compounds read low 0.981 and 1.02 | S. cerevisiae deletion strains, locus YKL009W, strain mrt4, active compounds read low 0.944 | S. cerevisiae deletion strains, locus YKL190W, strain CNB1, active compounds read low 0.979 | S. cerevisiae deletion strains, locus YKR001C, strain vps1, active compounds read low 0.949 | S. cerevisiae deletion strains, locus YLR039C, strain RIC1, active compounds read low 0.966 | S. cerevisiae deletion strains, locus YLR058C, strain SHM2, active compounds read low 0.969 | S. cerevisiae deletion strains, locus YLR102C, strain apc9, active compounds read low 0.938 | S. cerevisiae deletion strains, locus YLR262C, strain YPT6, active compounds read low 0.975 | S. cerevisiae deletion strains, locus YLR268W, strain sec22, active compounds read low 0.978 | S. cerevisiae deletion strains, locus YLR330W, strain CHS5, active compounds read low 0.943 | S. cerevisiae deletion strains, locus YLR342W, strain FKS1 (second series), active compounds read low 0.936 | S. cerevisiae deletion strains, locus YLR371W, strain rom2, active compounds read low 0.951 | S. cerevisiae deletion strains, locus YLR418C, strain cdc73, active compounds read low 0.909 | S. cerevisiae deletion strains, locus YML016C, strain PPZ1, active compounds read low 0.967 | S. cerevisiae deletion strains, locus YML032C, strain rad52, active compounds read low 0.966 | S. cerevisiae deletion strains, locus YMR078C, strain ctf18, active compounds read low 0.945 | S. cerevisiae deletion strains, locus YMR223W, strain ubp8, active compounds read low 0.958 | S. cerevisiae deletion strains, locus YMR263W, strain SAP30, active compounds read low 0.973 | S. cerevisiae deletion strains, locus YMR307W, strain GAS1, active compounds read low 0.881 | S. cerevisiae deletion strains, locus YNL067W, strain RPL9B, active compounds read low 1.02 | S. cerevisiae deletion strains, locus YNL153C, strain GIM3, active compounds read low 0.991 | S. cerevisiae deletion strains, locus YNL175C, strain NOP13, active compounds read low 0.981 | S. cerevisiae deletion strains, locus YNL197C, strain WHI3, active compounds read low 1 | S. cerevisiae deletion strains, locus YNL224C, strain SQS1, active compounds read low 0.969 | S. cerevisiae deletion strains, locus YNL233W, strain BNI4, active compounds read low 0.988 | S. cerevisiae deletion strains, locus YNL250W, strain rad50, active compounds read low 0.9 | S. cerevisiae deletion strains, locus YNL298W, strain CLA4, active compounds read low 0.942 | S. cerevisiae deletion strains, locus YNL307C, strain MCK1, active compounds read low 0.937 | S. cerevisiae deletion strains, locus YNL322C, strain KRE1, active compounds read low 0.969 and 1.02 | S. cerevisiae deletion strains, locus YNR052C, strain pop2, active compounds read low 0.949 | S. cerevisiae deletion strains, locus YOL006C, strain TOP1, active compounds read low 0.99 | S. cerevisiae deletion strains, locus YOL012C, strain htz1 1.13 | S. cerevisiae deletion strains, locus YOL147C, strain pex11, active compounds read low 0.935 | S. cerevisiae deletion strains, locus YOR061W, strain CKA2, active compounds read low 0.974 | S. cerevisiae deletion strains, locus YOR069W, strain VPS5, active compounds read low 0.956 | S. cerevisiae deletion strains, locus YOR083W, strain WHI5 (second series), active compounds read low 0.992 | S. cerevisiae deletion strains, locus YOR136W, strain idh2, active compounds read low 0.98 | S. cerevisiae deletion strains, locus YOR144C, strain elg1, active compounds read low 0.944 | S. cerevisiae deletion strains, locus YOR184W, strain ser1, active compounds read low 0.968 | S. cerevisiae deletion strains, locus YOR316C, strain cot1, active compounds read low 0.931 | S. cerevisiae deletion strains, locus YPL055C, strain LGE1, active compounds read low 1.04 and 1.01 | S. cerevisiae deletion strains, locus YPR119W, strain clb2, active compounds read low 0.934 | S. cerevisiae deletion strains, locus YPR163C, strain tif3, active compounds read low 0.95 | S. cerevisiae deletion strains, locus YPR167C, strain met16, active compounds read low 0.938 | S. cerevisiae deletion strains, strain wtn01, active compounds read low 0.957 | S. cerevisiae strains, strain wild type, active compounds read low 0.981

From PubChem BioAssay AID1159580 (chemical genetic matrix, 2015)
